# AHR activator: AHR activators, primary screen, cell-based, luminescence, luciferase reporter, human; Aryl hydrocarbon receptor (Homo sapiens), P35869; AHR-responsive luciferase reporter cells; activation, % at 5 µM; actives 2.5% (n = 320,000); AID 2796, 2010; in the data active = activation above about 47%;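 also: 0% = vehicle wells and 100% = reference agonist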
# Target sequence (P35869 whole entry, looked up): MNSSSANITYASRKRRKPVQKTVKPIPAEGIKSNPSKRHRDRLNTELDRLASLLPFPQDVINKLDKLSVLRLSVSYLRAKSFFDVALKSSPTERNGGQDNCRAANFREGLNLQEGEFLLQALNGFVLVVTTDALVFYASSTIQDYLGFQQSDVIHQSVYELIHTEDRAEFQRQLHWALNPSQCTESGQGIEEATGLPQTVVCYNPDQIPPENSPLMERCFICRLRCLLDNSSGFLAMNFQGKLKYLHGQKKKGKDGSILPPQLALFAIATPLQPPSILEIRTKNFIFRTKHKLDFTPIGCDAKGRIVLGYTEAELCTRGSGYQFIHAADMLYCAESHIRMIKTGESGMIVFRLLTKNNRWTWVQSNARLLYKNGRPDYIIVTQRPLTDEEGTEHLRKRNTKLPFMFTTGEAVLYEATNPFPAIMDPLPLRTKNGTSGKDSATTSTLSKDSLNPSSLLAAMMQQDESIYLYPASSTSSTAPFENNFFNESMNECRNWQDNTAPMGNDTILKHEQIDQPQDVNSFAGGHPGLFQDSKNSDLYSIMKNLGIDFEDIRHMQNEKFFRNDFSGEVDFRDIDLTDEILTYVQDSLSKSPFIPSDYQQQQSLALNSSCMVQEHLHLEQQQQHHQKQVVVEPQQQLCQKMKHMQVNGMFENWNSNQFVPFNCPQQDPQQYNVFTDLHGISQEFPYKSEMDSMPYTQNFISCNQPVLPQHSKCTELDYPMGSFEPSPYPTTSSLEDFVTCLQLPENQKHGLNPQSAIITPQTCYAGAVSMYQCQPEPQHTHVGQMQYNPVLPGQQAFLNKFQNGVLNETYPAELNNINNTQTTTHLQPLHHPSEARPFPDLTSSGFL
# DAX1 inh-1: DAX1 (NR0B1) inhibitors on StAR promoter, primary screen, cell-based, luminescence, SF-1 (NR5A1), full-length DAX-1; actives 1.1% (n = 370,000); AID 652010, 2013; inhibition, % at 6.8 µM; HEK293T StAR-luciferase reporter, SF-1/DAX-1 repression relief;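 active = inhibition above the mean over all tested compounds plus 3 SD, cut at about 3.6% in these data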;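 also: 0% = DAX-1 cells with DMSO and 100% = cells lacking DAX-1 with DMSO; higher inhibition means more luminescence from relief of DAX-1 repression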
# ssDAF12 agonist: S. stercoralis DAF-12 nuclear receptor activators, primary screen, cell-based, luminescence, HEK293, GRIP1 co-expression, lit1-tk-luc; HEK293 ssDAF-12/GRIP1 lit1-tk-luc reporter; % of 3 µM dafachronic acid response; activation, % at 6.8 µM; actives 1% (n = 370,000);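 active = activation above the mean over all tested compounds plus 3 SD, cut at about 0.9% in these data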;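 also: 0% = DMSO-only wells and 100% = 3 µM delta7-dafachronic acid wells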
# hcDAF-12 act: H. contortus DAF-12 nuclear receptor activators, primary screen, cell-based, luminescence, HEK293, lit1-tk-luc reporter; HEK293 hcDAF-12 lit1-tk-luc reporter; 0% DMSO, 100% Δ7-dafachronic acid; actives 1.4% (n = 370,000); activation, % at 6.8 µM;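 active = activation above the mean of all tested compounds plus 3 SD, cut at about 5.5% in these data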;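 also: 100% = response to 3 µM Δ7-dafachronic acid high control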
# hgDAF-12 ag: H. glycines DAF-12 receptor agonists, primary screen, cell-based, luminescence, HEK293, GAL4 fusion, UAS-luciferase | HEK293 GAL4-hgDAF12 UAS-luciferase reporter, agonist luminescence; normalized to butyrate control | activation, % at 6.8 µM | actives 1.8% (n = 370,000);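 active = activation above a cutoff set at the mean of all screened compounds plus 3 SD, cut at about 10% in these data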;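 also: 0% = DMSO wells and 100% = sodium butyrate wells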
# DAX1 inh-2: DAX1 (NR0B1) inhibitors, primary screen, cell-based, HEK293, Gal4-DAX1, luciferase luminescence | HEK293 Gal4-DAX1 luciferase reporter | inhibition, % at 6.75 µM | actives 0.99% (n = 340,000) | AID 504766, 2011;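 active = inhibition above the mean over all tested compounds plus 3 SD, cut at about 4.2% in these data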;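 also: 0% = DAX1-transfected cells with DMSO and 100% = empty-vector control cells with DMSO; inhibition shows as a rise in luminescence from relieved DAX1 repression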
# AHR act confirm: AHR activators, confirmation, cell-based, luminescence, luciferase reporter, human; shares compounds with AHR activator; human cells, AHR-responsive luciferase reporter; activation, % at 9 µM; actives 87% (n = 2,300); AID 2845, 2010; in the data active = activation above about 49%;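 also: HepG2 hepatoma cells carrying a DRE-driven firefly luciferase reporter; 0% = vehicle wells and 100% = reference agonist wells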
# PXR counter: human PXR activators, counter-screen for AHR activator project, cell-based, luciferase luminescence | AID 434939, 2010 | shares compounds with AHR activator | cell-based PXR reporter | actives 88% (n = 2,300) | activation, % at 11.6 µM; in the data active = activation above about 11%;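 also: human hepatoma DPX-2 cells expressing full-length human PXR; 0% = DMSO and 100% = reference agonist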
# * = called active by the depositor; · = not tested or not shown. Sampled rows, rich in hits. Any-hit rate of the full collection: about 5.7%.
SMILES,AHR activator,DAX1 inh-1,ssDAF12 agonist,hcDAF-12 act,hgDAF-12 ag,DAX1 inh-2,AHR act confirm,PXR counter
NC(=S)N/N=C/c1ccc(-c2ccccc2)o1,93*,-1,-1,0,7,2,32,21*
c1cc(-c2n[nH]c(-c3ccncc3)n2)ccn1,3,0,-1,-2,2,0,·,·
COc1ccc(/C=N/Nc2nncn2N)cc1Br,88*,-2,-1,-3,-13,1,41,12*
Cc1nc2cncc(Br)c2n1C,81*,0,-1,1,-1,0,46,24*
COc1ccc(/C=N/NC(=O)c2nc(Cl)c(Cl)c(N)c2Cl)cc1COc1ccccc1F,116*,-1,0,0,0,1,99*,105*
CCOC(=O)N1CCC(N2CC34C=CC(O3)C(C(=O)Nc3ccc(F)cc3)C4C2=O)CC1 (centres undefined),1,·,·,·,·,1,·,·
CC1CCCN(C(=O)c2cc3c(-c4ccc(Cl)cc4)nn(C)c3s2)C1 (centres undefined),82*,1,-1,2,4,0,80*,23*
CN(c1ccccc1)S(=O)(=O)c1cccc(NC(=O)COC(=O)C2CCCCC2)c1,-2,0,-1,1,-1,0,·,·
N#CCc1c(C#N)c(N)nc(N2CCOCC2)c1C#N,3,0,-1,-2,-1,0,·,·
O=C(COC(=O)CCc1c[nH]c(=O)[nH]1)Nc1cccc(Cl)c1,2,0,-1,1,-1,1,·,·
Cc1ccc2c(c1)c1nc3ccccc3nc1n2C,88*,0,1.9*,5.9*,5,4.5*,117*,·
O=C(Nc1ccc2c(c1)Cc1ccccc1-2)NC1CCCCN(Cc2ccc(Cl)cc2)C1=O (centres undefined),·,0,0,1,7,·,·,·
Nc1c(Cl)cc(-c2csc(N3CCCC3c3nc4cc(Cl)c(N5CCCCC5)cc4n3CCCO)n2)cc1Cl (centres undefined),86*,0,-1,0,0,1,86*,197*
O=C(N/N=C/c1ccc2c(c1)OCO2)c1ccc2c(c1)OCO2,115*,4.0*,0,4,5,1,93*,25*
O=[N+]([O-])c1ccccc1N/N=C\c1ccccc1Cl,8,1,-1,0,2,2,·,·
NS(=O)(=O)c1cc(C(=O)NCCc2ccccn2)ccc1Cl,2,0,0,2,1,2,·,·
Cc1nn(-c2ccccc2)c2sc(C(=O)NC3CC3)cc12,84*,1,-1,0,1,3,80*,39*
O=C(OCN1C(=O)c2ccccc2C1=O)c1ccco1,0,0,-1,-1,2,1,·,·
Fc1ccccc1CNc1nc(-c2cccnc2)nc2ccccc12,85*,0,-1,-3,-2,0,24,103*
CSc1n[nH]c(/N=C/c2oc(O)c3ccccc23)n1,16,0,-2,-1,-1,2,·,·
COc1cc2c(cc1NC(=O)/C=C/c1cc(OC)c(OC)c(OC)c1)oc1ccccc12,88*,-2,-2,-4,-6,-3,53*,10*
O=C(COC(=O)c1cnccn1)NCc1ccccc1,0,-1,-2,0,-1,1,·,·
N#CCC1c2ccccc2CCN1C(=O)Nc1ccc(C(F)(F)F)cc1 (centres undefined),103*,-1,-2,-2,1,0,100*,181*
CCC(C)Sc1nc2c([nH]c3ccccc32)c(=O)n1C (centres undefined),87*,0,3.1*,4,4,1,88*,52*
CCNC(=S)N1CCCC(c2nc3ccc(C)cc3[nH]2)C1 (centres undefined),22,-1,-1,0,0,-1,·,·
SMILES,AHR activator,DAX1 inh-1,ssDAF12 agonist,hcDAF-12 act,hgDAF-12 ag,DAX1 inh-2,AHR act confirm,PXR counter
COc1ccc(NC(=O)CC2SC(=Nc3ccccc3)NC2=O)cc1 (centres undefined),5,-1,-1,-2,2,-1,·,·
OC(COc1ccc2ccccc2c1)Cn1ccnc1 (centres undefined),28,-2,-1,0,8,-1,·,·
CCc1cccc(NC(=O)Cc2cn(C)c3ccccc23)c1,104*,-1,-1,0,0,2,24,83*
O=C(Nc1ccc(F)cc1)c1oc2ccccc2c1NC(=O)C1CC1,127*,-4,-2,-1,0,0,0,33*
CCOC(=O)c1sc(N/N=C/c2ccc(N(C)C)cc2)nc1C,130*,0,-1,1,0,1,86*,11*
COC(=O)[C@@]12C[C@@H](CC(=O)NCc3ccccc3)C(=O)N(CCc3ccc(OC)c(OC)c3)C1=CCC(C)(C)C2,·,-1,-1,-2,-3,·,·,·
CCCn1c(N)c(C(=O)CSc2nnc(Cc3ccccc3)o2)c(=O)n(C)c1=O,-1,-3,-2,-3,-6,-3,·,·
COc1ccc2o/c(=N\O)c(C(=O)Nc3ccccc3OC)cc2c1,22,0,0,3,5,-1,·,·
C[C@H]1CN([C@@H](C)CO)C(=O)CCCn2nncc2CO[C@@H]1CN(C)C(=O)Nc1ccnc(N2CCOCC2)c1,·,1,-1,0,0,2,·,·
C=C(C)CNC(=S)N=Nc1c(O)[nH]c2ccc([N+](=O)[O-])cc12,26,0,-1,0,2,-2,·,·
CN=Cc1nc(-c2ccccc2)oc1O,21,2,0,1,8,2,·,·
FC(F)(F)c1cc(-c2ccccc2)nc(NCc2cccnc2)n1,90*,-1,-1,-3,1,-1,28,43*
O=C(O)c1cc(-c2ccc(/C=N/NC(=S)Nc3ccccc3)o2)ccc1Cl,19,-1,-1,2,-2,·,·,·
Cc1ccc(NC(=O)c2oc3ccccc3c2NC(=O)C2CC2)cc1,122*,-1,-1,1,0,1,65*,32*
CSc1nnc(N2C(=O)C(O)=C(C(=O)c3ccco3)C2c2ccccc2)s1 (centres undefined),-1,0,0,2,7,1,·,·

# Screens as filed in PubChem.
